Results filed as inconclusive are left out. The source made the active and inactive calls. Rule for the calls, unless noted: active = hit-call score of the fitted dose curve at least 0.9, where 1 is the maximum; inactive = score below 0.9.
Columns and labels:
[1] = target: Retinoic acid receptor RXR-alpha (Homo sapiens) (UniProt P19793); test: ATG_RXRa_TRANS: Attagene TRANS-FACTORIAL HepG2 Assay for human Retinoid X Receptor alpha (RXRa) (AID 2283012; active = hit-call score of the fitted dose curve at least 0.9, where 1 is the maximum)
Summary of the method: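 Measures exogenous chimeric NR-GAL4 activity in transfected HepG2 liver cells after 24 h of dosing. Induced reporter mRNA was detected by RT-PCR with capillary electrophoresis, and gain of signal was analysed against DMSO.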

[2] = target: human Retinoid X Receptor beta (RXRb), RXRB (gene 6257) (UniProt P28702); test: ATG_RXRb_TRANS: Attagene TRANS-FACTORIAL HepG2 Assay for human Retinoid X Receptor beta (RXRb) (AID 2283013; active = hit-call score of the fitted dose curve at least 0.9, where 1 is the maximum)
Summary of the method: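 Chimeric receptor-Gal4 activity was assessed in transiently transfected human HepG2 cells after 24 h exposure. Transcripts from GAL4-UAS reporters were quantified by fluorescent RT-PCR and capillary electrophoresis, with DMSO as negative control and baseline.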

[3] = target: human Thyroid Receptor alpha (THRa1), THRA (gene 7067) (UniProt P10827); test: ATG_THRa1_TRANS: Attagene TRANS-FACTORIAL HepG2 Assay for human Thyroid Receptor alpha (THRa1) (AID 2283014; active = hit-call score of the fitted dose curve at least 0.9, where 1 is the maximum)
Summary of the method: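 Reporter transcript induction, read by capillary electrophoresis of 6-FAM-labelled RT-PCR products, reflects activity of a transfected THRa1-Gal4 fusion in HepG2 liver cells. Cells were dosed for 24 h; activity was fitted in the positive direction against DMSO.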

[4] = target: human Vitamin D Receptor (VDR), VDR (gene 7421) (UniProt P11473); test: ATG_VDR_TRANS: Attagene TRANS-FACTORIAL HepG2 Assay for human Vitamin D Receptor (VDR) (AID 2283022; active = hit-call score of the fitted dose curve at least 0.9, where 1 is the maximum)
Summary of the method: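 Steps: transfect HepG2 with GAL4-UAS-driven reporter constructs; dose compounds 24 h; isolate RNA, reverse-transcribe, PCR-amplify with 6-FAM-labelled primer extension and HpaI digestion; quantify fragments by capillary electrophoresis relative to DMSO.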

[5] = read-out: E-selectin (Homo sapiens) (UniProt P16581); test: BSK_3C_Eselectin: BioMAP Diversity Plus: 3C Assay for Eselectin Biomarker Activity (AID 2283015); conditions: primary human endothelial cells (HUVEC); actives raise or lower the signal
Summary of the method: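 ELISA read-out of E-selectin on endothelial monolayers after 24 h chemical treatment. Human umbilical vein primary cells served as the system, with DMSO defining baseline activity for bidirectional fitting.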

[6] = read-out: Interleukin-1 alpha (IL1a), IL1A (gene 3552); test: BSK_BE3C_IL1a: BioMAP Diversity Plus: BE3C Assay for Interleukin-1 alpha (IL1a) Biomarker Activity (AID 2283016); conditions: primary human bronchial epithelial cells; actives raise or lower the signal
Summary of the method: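 Signal from IL-1a ELISA, taken 24 h after chemical dosing of human bronchial epithelial cells, is compared with DMSO as baseline using bidirectional curve fitting.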

[7] = read-out: Monocyte Chemoattractant Protein-1 (MCP1), CCL2 (gene 6347); test: BSK_3C_MCP1: BioMAP Diversity Plus: 3C Assay for Monocyte Chemoattractant Protein-1 (MCP1) Biomarker Activity (AID 2283017); conditions: primary human endothelial cells (HUVEC); actives raise or lower the signal
Summary of the method: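 ELISA read-out of MCP-1 from human umbilical vein endothelial cell cultures harvested 24 h post-dosing. Gain or loss of signal was fitted relative to DMSO.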

[8] = read-out: Monocyte Chemoattractant Protein-1 (MCP1), CCL2 (gene 6347); test: BSK_4H_MCP1: BioMAP Diversity Plus: 4H Assay for Monocyte Chemoattractant Protein-1 (MCP1) Biomarker Activity (AID 2283018); conditions: primary human endothelial cells (HUVEC); actives raise or lower the signal
Summary of the method: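 Endothelial cells from umbilical vein were treated with test chemical, then after 24 h MCP-1 levels were quantified by ELISA; endpoint values came from bidirectional fitting with DMSO as baseline of activity.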

[9] = read-out: Human Leukocyte Antigen - DR isotype (HLADR), HLA-DRA (gene 3122); test: BSK_3C_HLADR: BioMAP Diversity Plus: 3C Assay for Human Leukocyte Antigen - DR isotype (HLADR) Biomarker Activity (AID 2283019); conditions: primary human endothelial cells (HUVEC); actives raise or lower the signal
Summary of the method: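 ELISA readout of surface HLA-DR on human umbilical vein endothelium, taken 24 h after chemical treatment. Gain- and loss-of-signal were both fitted relative to DMSO.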

[10] = read-out: Interleukin-8 (IL8), CXCL8 (gene 3576); test: BSK_3C_IL8: BioMAP Diversity Plus: 3C Assay for Interleukin-8 (IL8) Biomarker Activity (AID 2283020); conditions: primary human endothelial cells (HUVEC); actives raise or lower the signal
Summary of the method: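 Endothelial primary cells of human umbilical vein origin are dosed with chemical; after 24 h the IL-8 biomarker is measured by ELISA, and concentration–response is fitted in both directions versus DMSO.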

[11] = read-out: Monokine induced gamma interferon (MIG), CXCL9 (gene 4283); test: BSK_3C_MIG: BioMAP Diversity Plus: 3C Assay for Monokine induced gamma interferon (MIG) Biomarker Activity (AID 2283021); conditions: primary human endothelial cells (HUVEC); actives raise or lower the signal
Summary of the method: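 Endothelial primary cells (human umbilical vein) are dosed with test chemical in the 3C system. MIG levels are measured by ELISA at 24 h and fitted in both directions relative to DMSO.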

[12] = BSK_3C_SRB: Viability Assessment in the BioMAP Diversity Plus: 3C Assay (AID 2283023); conditions: primary human endothelial cells (HUVEC);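 note: fitted both ways against DMSO so a hit may be signal rise or drop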
Summary of the method: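 Absorbance at 560 nm of sulforhodamine B-stained (0.1%) total protein served as a cytotoxicity readout in human umbilical vein endothelial cells, 24 h after chemical treatment. Signal was fitted bidirectionally relative to DMSO.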

[13] = read-out: Matrix Metallopeptidase 1 (MMP1), MMP1 (gene 4312); test: BSK_BE3C_MMP1: BioMAP Diversity Plus: BE3C Assay for Matrix Metallopeptidase 1 (MMP1) Biomarker Activity (AID 2283024); conditions: primary human bronchial epithelial cells; actives raise or lower the signal
Summary of the method: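 MMP1 signal, measured by ELISA after a 24 h chemical exposure of human primary bronchial epithelial cells, is analysed with bidirectional fitting using DMSO as negative control.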

[14] = BSK_3C_Vis: BioMAP Diversity Plus: 3C Assay for Morphology Visualization (AID 2283025); conditions: primary human endothelial cells (HUVEC);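 note: fitted both ways so gain or loss versus DMSO counts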
Summary of the method: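 Morphology read by light microscopy serves as a background control for the multiplexed 3C assay in human umbilical vein endothelial cells, taken 24 h after dosing, with DMSO as the negative control and bidirectional curve fitting.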

[15] = read-out: Pselectin, SELP (gene 6403); test: BSK_4H_Pselectin: BioMAP Diversity Plus: 4H Assay for Pselectin Biomarker Activity (AID 2283026); conditions: primary human endothelial cells (HUVEC); actives raise or lower the signal
Summary of the method: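 Endothelial primary cells (human umbilical vein) are dosed, incubated 24 h, and assayed for surface P-selectin by ELISA; responses in either direction are fitted relative to the DMSO negative control.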

[16] = BSK_4H_SRB: Viability Assessment in the BioMAP Diversity Plus: 4H Assay (AID 2283027); conditions: primary human endothelial cells (HUVEC);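 note: cells exposed to compound for 24 h before staining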;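 for AC50: curves fitted both ways versus DMSO so AC50 may be loss or gain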
Summary of the method: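 Cytotoxicity read-out in primary human endothelial cells: after 24 h compound exposure, cells were TCA-fixed (10%), stained with 0.1% SRB and absorbance taken at 560 nm. Values fitted in both directions relative to DMSO.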

[17] = BSK_BE3C_SRB: Viability Assessment in the BioMAP Diversity Plus: BE3C Assay (AID 2283028); conditions: primary human bronchial epithelial cells
Summary of the method: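 Cells (human bronchial epithelial, primary) are treated with chemicals, and after 24 h the parallel cultures are fixed in 10% TCA. These are then stained with 0.1% SRB and read at 560 nm. Gain or loss of signal is fitted relative to DMSO.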

[18] = read-out: Thrombomodulin, THBD (gene 7056); test: BSK_3C_Thrombomodulin: BioMAP Diversity Plus: 3C Assay for Thrombomodulin Biomarker Activity (AID 2283029); conditions: primary human endothelial cells (HUVEC); actives raise or lower the signal
Summary of the method: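 Endothelial cells from umbilical vein are dosed with test chemical and incubated 24 h. Thrombomodulin is then quantified by ELISA, with DMSO serving as negative control and activity baseline.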

[19] = read-out: Urokinase-type plasminogen activator receptor (uPAR), PLAUR (gene 5329); test: BSK_4H_uPAR: BioMAP Diversity Plus: 4H Assay for Urokinase-type plasminogen activator receptor (uPAR) Biomarker Activity (AID 2283030); conditions: primary human endothelial cells (HUVEC); actives raise or lower the signal
Summary of the method: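 Cell-surface uPAR ELISA signal, measured 24 h after dosing human umbilical vein endothelial cells, was analyzed with bidirectional fitting relative to DMSO. Parallel SRB staining of total protein tracked overt cytotoxicity.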

[20] = read-out: Vascular endothelial growth factor receptor 2 (Homo sapiens) (UniProt P35968); test: BSK_4H_VEGFRII: BioMAP Diversity Plus: 4H Assay for Vascular endothelial growth factor receptor 2 (VEGFR2) Biomarker Activity (AID 2283031); conditions: primary human endothelial cells (HUVEC); actives raise or lower the signal;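 for AC50: cell-surface VEGFR2 protein level quantified by ELISA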
Summary of the method: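 ELISA read-out of VEGFRII in primary human umbilical vein endothelium, taken 24 h after chemical treatment. Responses are expressed relative to DMSO, with bidirectional fitting.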

Measured: AC50

human Thyroid Receptor alpha (THRa1), THRA (gene 7067), sequence (P10827 whole entry, looked up, the tested form may be a part): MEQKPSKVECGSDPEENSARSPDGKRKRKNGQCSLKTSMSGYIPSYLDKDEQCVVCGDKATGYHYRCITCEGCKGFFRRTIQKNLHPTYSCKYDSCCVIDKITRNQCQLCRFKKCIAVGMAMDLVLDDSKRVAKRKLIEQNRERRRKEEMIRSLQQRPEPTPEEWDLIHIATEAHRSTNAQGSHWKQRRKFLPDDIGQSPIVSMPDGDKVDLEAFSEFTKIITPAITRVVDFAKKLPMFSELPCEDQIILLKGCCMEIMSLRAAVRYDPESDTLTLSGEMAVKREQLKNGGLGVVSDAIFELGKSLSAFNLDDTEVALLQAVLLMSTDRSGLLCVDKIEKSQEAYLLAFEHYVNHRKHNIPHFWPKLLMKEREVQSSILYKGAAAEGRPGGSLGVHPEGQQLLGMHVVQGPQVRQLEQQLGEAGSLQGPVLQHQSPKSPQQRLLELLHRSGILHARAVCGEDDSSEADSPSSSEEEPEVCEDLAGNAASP
Retinoic acid receptor RXR-alpha (Homo sapiens), sequence (P19793 whole entry, looked up, the tested form may be a part): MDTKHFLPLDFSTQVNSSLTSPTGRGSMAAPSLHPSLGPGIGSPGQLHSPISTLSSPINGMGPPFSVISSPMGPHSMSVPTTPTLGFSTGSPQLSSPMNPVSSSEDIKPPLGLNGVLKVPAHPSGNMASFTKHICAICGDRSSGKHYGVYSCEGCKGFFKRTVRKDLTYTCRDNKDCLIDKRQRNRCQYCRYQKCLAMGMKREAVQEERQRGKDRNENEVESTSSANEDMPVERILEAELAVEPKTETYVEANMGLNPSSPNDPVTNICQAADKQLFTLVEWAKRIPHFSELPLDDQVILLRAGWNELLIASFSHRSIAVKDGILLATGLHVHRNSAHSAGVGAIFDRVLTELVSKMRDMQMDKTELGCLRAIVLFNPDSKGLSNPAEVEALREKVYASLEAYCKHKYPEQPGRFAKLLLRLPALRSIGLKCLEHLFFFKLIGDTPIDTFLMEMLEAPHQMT
E-selectin (Homo sapiens), sequence (P16581 whole entry, looked up): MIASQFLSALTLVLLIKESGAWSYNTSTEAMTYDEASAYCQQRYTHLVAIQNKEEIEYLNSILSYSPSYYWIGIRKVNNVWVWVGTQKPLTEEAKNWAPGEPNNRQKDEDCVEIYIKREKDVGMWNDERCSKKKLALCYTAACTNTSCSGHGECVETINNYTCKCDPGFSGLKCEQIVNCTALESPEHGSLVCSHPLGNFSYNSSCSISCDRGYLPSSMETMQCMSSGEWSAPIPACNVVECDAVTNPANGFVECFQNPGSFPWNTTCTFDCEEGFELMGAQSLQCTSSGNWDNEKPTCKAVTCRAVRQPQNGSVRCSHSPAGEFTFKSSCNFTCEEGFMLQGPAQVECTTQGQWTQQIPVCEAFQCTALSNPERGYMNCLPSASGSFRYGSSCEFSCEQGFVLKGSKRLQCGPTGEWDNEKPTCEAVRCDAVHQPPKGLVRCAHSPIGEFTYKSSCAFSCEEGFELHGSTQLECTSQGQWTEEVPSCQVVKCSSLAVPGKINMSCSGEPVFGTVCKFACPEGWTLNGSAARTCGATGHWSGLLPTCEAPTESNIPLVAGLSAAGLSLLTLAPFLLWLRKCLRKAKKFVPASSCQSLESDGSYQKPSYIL
human Vitamin D Receptor (VDR), VDR (gene 7421), sequence (P11473 whole entry, looked up, the tested form may be a part): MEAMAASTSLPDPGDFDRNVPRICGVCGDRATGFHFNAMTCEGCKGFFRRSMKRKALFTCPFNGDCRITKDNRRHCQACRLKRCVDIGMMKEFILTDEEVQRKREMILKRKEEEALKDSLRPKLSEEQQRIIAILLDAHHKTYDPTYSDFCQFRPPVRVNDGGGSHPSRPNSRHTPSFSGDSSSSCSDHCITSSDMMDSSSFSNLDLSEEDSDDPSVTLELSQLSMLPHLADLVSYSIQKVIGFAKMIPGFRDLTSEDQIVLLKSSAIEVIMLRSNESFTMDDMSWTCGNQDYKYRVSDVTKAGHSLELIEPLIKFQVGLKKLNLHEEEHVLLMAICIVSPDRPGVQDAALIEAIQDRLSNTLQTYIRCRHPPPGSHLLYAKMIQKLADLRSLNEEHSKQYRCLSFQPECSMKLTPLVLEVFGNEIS
human Retinoid X Receptor beta (RXRb), RXRB (gene 6257), sequence (P28702 whole entry, looked up, the tested form may be a part): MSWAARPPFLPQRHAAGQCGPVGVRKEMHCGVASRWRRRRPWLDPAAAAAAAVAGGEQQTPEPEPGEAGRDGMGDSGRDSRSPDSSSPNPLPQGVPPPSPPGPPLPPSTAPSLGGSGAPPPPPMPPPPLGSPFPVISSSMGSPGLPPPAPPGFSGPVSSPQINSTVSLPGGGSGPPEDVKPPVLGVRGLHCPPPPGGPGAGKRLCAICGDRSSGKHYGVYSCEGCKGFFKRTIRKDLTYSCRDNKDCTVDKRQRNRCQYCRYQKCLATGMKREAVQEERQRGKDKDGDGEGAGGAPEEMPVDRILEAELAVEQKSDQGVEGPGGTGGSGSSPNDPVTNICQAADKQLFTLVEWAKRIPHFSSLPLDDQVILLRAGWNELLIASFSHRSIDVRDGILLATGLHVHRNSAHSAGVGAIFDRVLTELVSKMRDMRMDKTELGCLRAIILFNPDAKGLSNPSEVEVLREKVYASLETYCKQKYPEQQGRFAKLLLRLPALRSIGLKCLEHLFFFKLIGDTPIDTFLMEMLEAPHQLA

CCOP(=S)(OCC)Oc1ccc(Cl)cc1Cl
active: [2] 27.6 µM
inactive: [1] | [3] | [4]

CCCCCCCCCCCCCCC(Br)C(=O)O (stereo not given)
active: [1] 26.7 µM | [2] 9.18 µM
inactive: [4]

Cc1c([N+](=O)[O-])c(C)c([N+](=O)[O-])c(C(C)(C)C)c1[N+](=O)[O-]
active: [1] 9.15 µM | [2] 1.12 µM | [5] 20 µM | [8] 20 µM | [9] 26.9 µM | [12] 20 µM | [13] 7.08 µM | [14] 37.4 µM
inactive: [6] | [7] | [10] | [11] | [15] | [16] | [17] | [18] | [19] | [20]

Cc1cc(Cl)ccc1O
active: [2] 100 µM
inactive: [1] | [4]

FC(F)OCC(F)(F)C(F)(F)F
inactive: [1] | [2] | [4]

O=C/C(Cl)=C(/Cl)C(=O)O
inactive: [1] | [2] | [3] | [4]

N#Cc1ccc(Cl)cc1
inactive: [1] | [2] | [4]

CCOP(=S)(OCC)O/N=C(\C#N)c1ccccc1
inactive: [1] | [4]
active: [2] 27.5 µM

CC(C)(c1ccc(O)c(-c2ccccc2)c1)c1ccc(O)c(-c2ccccc2)c1
inactive: [1] | [3]

OCCN(CCO)CCO
inactive: [1] | [2] | [5] | [6] | [7] | [8] | [9] | [10] | [11] | [12] | [13] | [14] | [15] | [16] | [17] | [18] | [19] | [20]

CC(c1ccc(O)cc1)c1ccc(O)cc1
inactive: [1] | [3]

BrCc1ccc(Br)cc1
inactive: [1] | [4]

CC(C)[C@H](C(=O)OC(C#N)c1cccc(Oc2ccccc2)c1)c1ccc(OC(F)F)cc1 (stereo not given in full)
inactive: [1] | [3]

OC(Cc1ccccc1Cl)(Cn1[nH]cnc1=S)C1(Cl)CC1 (stereo not given)
inactive: [1] | [7] | [10] | [11] | [13] | [14] | [17] | [18]
active: [3] 27.8 µM | [5] 20 µM | [6] 33.2 µM | [8] 21.4 µM | [9] 30.1 µM | [12] 32 µM | [15] 20 µM | [16] 27.8 µM | [19] 20 µM | [20] 20 µM

CCOC(=O)Cc1ccccc1
inactive: [1] | [3] | [4]

O=S(=O)(Oc1ccc(Cl)cc1)c1ccc(Cl)cc1
inactive: [1] | [3]

O=C(N[C@H]1CN2CCC1CC2)c1ccc2c(c1)OCCO2
inactive: [1] | [5] | [6] | [7] | [8] | [9] | [10] | [11] | [12] | [13] | [14] | [15] | [16] | [17] | [18] | [19] | [20]

O=S(=O)(c1ccc(Cl)cc1)c1cc(Cl)c(Cl)cc1Cl
active: [7] 20 µM | [9] 5.27 µM | [10] 3.97 µM | [12] 5.42 µM | [14] 13.6 µM
inactive: [1] | [5] | [6] | [8] | [11] | [4] | [13] | [15] | [16] | [17] | [18] | [19] | [20]

CCCCOP(=O)(CCCC)OCCCC
inactive: [1] | [3] | [4]

O=S1(=O)OC(c2cc(Br)c(O)c(Br)c2)(c2cc(Br)c(O)c(Br)c2)c2ccccc21
inactive: [1] | [3]
